Our source for the sensor-assay potency score (higher = more potent) values is the OligoGym collection.
Also: reference of the scale not given here.

The target in one assay is TP53I13. The assay can be described thus: pooled miR-30 sensor sort-seq; sequence = guide strand. The settings on record: shRNA.
Turning to TGACTTGAACAGACACAGCCCC, the sensor-assay potency score (higher = more potent) is -0.111.

TTGGTGACACCTGCGGAGGCAG: the sensor-assay potency score (higher = more potent) was -1.23.

With TTGGCCTTCAAGCTCCCTGGGG, the sensor-assay potency score (higher = more potent) is -0.75.

As to TTCAGCACAGCAGCCACTGTGT, the sensor-assay potency score (higher = more potent) was -0.771.

As for TTTCACAGTAGATCCATGCCTT, the sensor-assay potency score (higher = more potent) stood at 0.393.

Take TTGAACAGACACAGCCCCCTGG: the sensor-assay potency score (higher = more potent) stood at 0.146.

For TAGCCATACAAGCATAGGCCAG, the sensor-assay potency score (higher = more potent) was -1.71.

The next assay addresses TP73. Described as above. The conditions noted are these: shRNA.
TCGAAGTAGGTGCTGTCTGGTT: the sensor-assay potency score (higher = more potent) is -0.818.

With TAGAGTTTCTTCAAGAGCGGGG, the sensor-assay potency score (higher = more potent) turned out to be 0.308.

The sequence TCTGGTTCCAGAGAGCTCCAGA displayed a sensor-assay potency score (higher = more potent) of 0.275.

In the case of TTGGGAGGTGAAATACTCGATG, the sensor-assay potency score (higher = more potent) is -0.725.

Take TTTCACGACGTCGGTCACGTGC: the sensor-assay potency score (higher = more potent) was -1.03.

As for TACACAGCTGCTGTTACACATG, the sensor-assay potency score (higher = more potent) was -0.991.

For the sequence TGGAGCAGACTGTCCTTCGTTG, the sensor-assay potency score (higher = more potent) was -1.24.

In the case of TAGTACGTGTCCTCGTCTCCAT, the sensor-assay potency score (higher = more potent) is -0.503.

Consider TTGGGTGTAGCTGCCGAACTGT, for which the sensor-assay potency score (higher = more potent) is -0.212.

In turn, TTGTAAACAGGCATGGCCCGGA yielded a sensor-assay potency score (higher = more potent) of 0.143.

As to TTACACATGAAGTTGTACAGGA, the sensor-assay potency score (higher = more potent) amounted to 1.03.

Take TGTAGCTGCCGAACTGTGCGGG: the sensor-assay potency score (higher = more potent) was -0.215.

For a further assay, the target named is TPPP2. The description is as above. The settings on record: shRNA.
In the case of TCTTTGAACTGTTGAAACGTGA, the sensor-assay potency score (higher = more potent) is -0.298.

Take TTGTCAGTCATCTCTTCCCGTC: the sensor-assay potency score (higher = more potent) is -0.714.

For the sequence TTGTTGCTTTAGTAGCGCCAGT, the sensor-assay potency score (higher = more potent) is -1.46.

TTGTTGTTCATTTCAGTGCCAC gave a sensor-assay potency score (higher = more potent) of 0.0122.

With TGTAACCACTCACATAGCCTGT, the sensor-assay potency score (higher = more potent) is -0.785.

Take TTATTGTTTTCCAAGCTCCCTG: the sensor-assay potency score (higher = more potent) was -0.417.

As to TTGCTGGTGTCTGTCAAACGGT, the sensor-assay potency score (higher = more potent) was -1.11.

Turning to TTGTAACCACTCACATAGCCTG, the sensor-assay potency score (higher = more potent) is -0.748.

In the case of TTTGCTGAACACGATGTCCACG, the sensor-assay potency score (higher = more potent) is -0.579.

As to TTGATGATTCTCCAAACGCAGC, the sensor-assay potency score (higher = more potent) is -1.67.

Take TTGAACTGTTGAAACGTGATGG: the sensor-assay potency score (higher = more potent) was found to be 0.216.

In the case of TTCTTGGCCTTGACTTTGCTGA, the sensor-assay potency score (higher = more potent) was -0.996.

The target in a further assay is TPPP3. Described as above. The settings on record: shRNA.
TTGTAGGCGCTCACGTAGCCAC: the sensor-assay potency score (higher = more potent) is -1.01.

As to TTGACTTTGGAGAAGACGATGT, the sensor-assay potency score (higher = more potent) was -0.378.

In the case of TTGTGGGAGCCCGTGTATCTGC, the sensor-assay potency score (higher = more potent) was -1.44.

With TTGCAGTCCTTGCACAGCTTGG, the sensor-assay potency score (higher = more potent) was -0.971.

For the sequence ACTGTCGTCCAGGATGTCCTGC, the sensor-assay potency score (higher = more potent) is -0.739.

For the sequence TCGTCCAGGATGTCCTGCCGTC, the sensor-assay potency score (higher = more potent) is -0.707.

In the case of TTTAGTGACGCCCACATTGGCT, the sensor-assay potency score (higher = more potent) is -0.692.

As for TTGAACTCCTCATAGTTGATGA, the sensor-assay potency score (higher = more potent) was -0.547.

Regarding TTGCCATTCATCTCTTGCCCAC, the sensor-assay potency score (higher = more potent) is -1.13.
